Here are results for 34 compounds from PubChem BioAssay (NCI).

Each structure is given as a SMILES string. About 83,000 compounds went through this panel and 20% of them were active in at least one assay; those are over-represented in the sample as a whole.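 Values shown are percent growth following 48 h exposure of cells in 96-well plates to a single concentration of compound; below 10 was considered active.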 A number with no mark means an inactive call. Active and inactive are the calls of the source.

The experiment relates to MDA-MB-468 breast. Put plainly: NCI-60 one-dose screen, 48 h (100 = growth as untreated, 0 = no growth, -100 = all killed). The following applies: 10 µM unless noted.
With `Cn1cc(-c2ccc3cc(-c4ccc(CC(=O)Nc5cc(C(C)(C)C)nn5C)cc4)cnc3c2)cn1`, the growth is -6.24% (active).

For `Cc1ccc(C(=O)Nc2ccc(CN3CCN(C)CC3)c(C(F)(F)F)c2)cc1C#Cc1cncc2ncccc12`, the growth is 37.3%.

Turning to `CC1(C)NCCC[C@]2(C)[C@H]3CC=C4[C@@H]5C[C@](C)(COC(=O)c6ccccc6C(=O)O)CC[C@]5(C)CC[C@@]4(C)[C@]3(C)CC[C@@H]12`, the growth was 29.5%.

For `C[n+]1ccc(Nc2ccc(NC(=O)c3ccc(Nc4cc[n+](C)c5ccc(N)cc45)cc3)cc2)cc1`, the growth is 94.8%.

Take `COc1ccc(-c2nn(-c3cccc(NC(=O)c4cccc(C(F)(F)F)c4)c3)cc2-c2ccncc2)cc1Cl`: the growth was 31.4%.

For the compound `C/C(=C(/c1ccc(Cl)cc1)c1ccc(OCCN2CCCCC2)cc1)c1ccccc1`, the growth is 90.6%.

Turning to `Cc1c(-n2nnc(-c3nc4ccccc4s3)c2N)c(=O)n(-c2ccccc2)n1C`, the growth was 110%.

With `COc1c(C2CC(=O)Nc3c2c(C)nn3-c2nc3ccccc3[nH]2)cc2c(c1OC)OCO2` (centres undefined), the growth was 29.6%.

In the case of `COc1ccc(/C=N\NC(=O)c2cnn(CC(O)c3ccccc3)c2N)cc1OCc1ccc(Cl)cc1` (centres undefined), the growth is 76.8%.

For the compound `COc1ccc(/C=C/c2nc(Nc3cccc(NC(C)=O)c3)c3ccccc3n2)cc1`, the growth was 67.1%.

Take `N#Cc1ncc(-c2cc(F)ccc2F)c(NC2CCCCCC2)n1`: the growth was 90.3%.

For the compound `CC1(C)C(=O)/C(=C\c2ccco2)C[C@]2(C)[C@H]3CC[C@@H]4[C@@H](C(=O)/C=C/c5ccco5)CC[C@@]4(C)[C@]3(C)CC[C@@H]12`, the growth was -1.49% (active).

For `COc1ccc2[nH]cc(C3(c4c[nH]c5ccc(OC)cc45)C(=O)Nc4ccc(F)cc43)c2c1`, the growth is 96.9%.

On to `CC(=O)[C@H]1CCC/C=C/[C@@H]2C[C@H](O)C[C@H]2[C@H](O)/C=C/C(=O)O1`, for which the growth is -34.9% (active).

Take `O=c1c2cccc(F)c2sc2c(NCCCNCCO)nc3ccccc3c12`: the growth was -18.3% (active).

Turning to `COc1cc2nc(-c3ccc(C(F)(F)F)cc3)cc(OCCCN3CCC(O)CC3)c2cc1OC`, the growth is 44%.

On to `CCn1c(SCC(=O)Nc2cccc(C(=O)/C=C/c3ccccc3Cl)c2)nc2ccccc2c1=O`, for which the growth is 76.7%.

With `CCOC(=O)c1cnc2cc(Cl)c(F)cc2c1Nc1cccc(NS(C)(=O)=O)c1`, the growth is 87.6%.

Regarding `Cc1ccc(Oc2c(/C=N/NC(=O)Cn3c(=O)sc4ccccc43)c(C)nn2-c2ccccc2)cc1`, the growth is 41%.

For `COc1ccc(-c2nn(-c3cccc(Cl)c3)cc2/C=C2\NC(=S)N(c3ccc(Cl)cc3)C2=O)cc1`, the growth is -56.7% (active).

As to `CCOc1ccc(S(=O)(=O)Nc2ccc3c(c2)N(S(=O)(=O)CC)CCC3)cc1`, the growth was 85.4%.

As for `O=S(=O)(Nc1ccc2c(c1)OC(F)(F)O2)c1ccc(-c2cnc(C3CC3)o2)cc1`, the growth is 15.3%.

For the compound `COc1ccc(/C=C(\C#N)C(=O)Nc2cccc(Nc3nc(SC)nc(-c4cccc([N+](=O)[O-])c4)c3C#N)c2)cc1OC`, the growth is 106%.

As to `O=[N+]([O-])c1cc2ncccc2c2ncccc12`, the growth is 89%.

For `O=S(=O)(NCCNc1cc(-c2c(-c3cccc(O)c3)nc3sccn23)ccn1)c1ccc(C(F)(F)F)cc1`, the growth was 30.7%.

In the case of `Cc1ccc(-c2nnc3sc(C4=Cc5ccccc5OC=C4)nn23)cc1`, the growth is 109%.

For `O=C(Nc1ccc(F)cc1)c1cc(-c2ccc(F)cc2F)ccc1O`, the growth was -7.21% (active).

Regarding `CC(C)/C=C/CC[C@](C)(O)[C@H]1CC[C@]2(C)[C@@H]1CC[C@@H]1[C@@]3(C)C/C(=C/c4cccc(C(F)(F)F)c4)C(=O)C(C)(C)[C@@H]3CC[C@]12C`, the growth was 104%.

In the case of `Cc1c(C(=O)N[C@@H](Cc2ccccc2)C(=O)C(=O)NCCc2ccccc2)[nH]c2ccccc2c1=O`, the growth was 110%.

For `CCCCCCCCn1ccc2cc(NC(=O)CN3CCN(c4cc(C)nc(Cl)n4)CC3)ccc21`, the growth is 56.6%.

Regarding `O=C1/C(=C/c2ccc(O)cc2)COc2ccc(O)cc21`, the growth is 100%.

Turning to `Cc1ccc2nc(-c3ccc(C(=O)N/N=C/c4ccc([N+](=O)[O-])cc4)cc3)[nH]c2c1`, the growth is 113%.

With `Cc1ccc(/C=C/C(=O)Nc2ncc(Cc3ccc(F)cc3)s2)o1`, the growth is 34%.

For the compound `Nc1ccn(C2OC(CO)C(O)C2F)c(=O)n1` (centres undefined), the growth is 96.3%.
